The supplement of paper PMC10849652
About 8,800 targets were measured; listed, in parts, are those with a hit and a random draw of the rest. About 0.5% of all pairs of compound and target were hits.

How the values were obtained:
Test in all cases: log2 fold change, soluble protein after heating vs DMSO (PISA); higher = thermal stabilisation; K562 lysate, 10 uM; active = over 0.2 and 3.5 SD of the protein, either way, in both replicates (recomputed)
[1] = compound: C1=CC=C(C=C1)[C@H](COC2=CC3=C(C=C2)NC(=O)N3)NC(=O)C4=CC=CN(C4=O)CC5=CC(=C(C=C5)F)F
Summary of the method: (§1)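 Pellets of K562 cells were dounce-homogenised in PBS pH 7.4 with 1 mM MgCl2, and the crude extract was held at 1 mg/mL protein for a 30 min treatment with 10 μM compound. Aliquots were heated for 3 min over 48°C-58°C and pooled before NP-40 was added to 0.5% at 4°C. The supernatant from 21,000xg for 90 min was quantified by TMTpro 16plex LC-MS/MS with channel sums equalised. Values are reported from duplicates as log-two fold change in thermal stability relative to solvent controls.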

[2] = compound: CC1=C(SC2=C1C(=N[C@H](C3=NN=C(N32)C)CC(=O)N)C4=CC=C(C=C4)Cl)C
Summary of the method: as §1

[3] = compound: CC1=C2C(=CC=C1)N=C(N(C2=O)C3=CC=CC=C3C)CN4C=NC5=C(N=CN=C54)N
Summary of the method: as §1

[4] = compound: Cc1sc2c(c1C)C(c1ccc(Cl)cc1)=N[C@@H](CC(=O)OC(C)(C)C)c1nnc(C)n1-2
Summary of the method: as §1

[5] = compound: c1ccc([C@@H]2C[C@H]2NC2CCNCC2)cc1
Summary of the method: as §1

Measured: log2 fold change

EIF2D (UniProt P41214)
Chain of UniProt P41214 (P41214 whole entry, looked up): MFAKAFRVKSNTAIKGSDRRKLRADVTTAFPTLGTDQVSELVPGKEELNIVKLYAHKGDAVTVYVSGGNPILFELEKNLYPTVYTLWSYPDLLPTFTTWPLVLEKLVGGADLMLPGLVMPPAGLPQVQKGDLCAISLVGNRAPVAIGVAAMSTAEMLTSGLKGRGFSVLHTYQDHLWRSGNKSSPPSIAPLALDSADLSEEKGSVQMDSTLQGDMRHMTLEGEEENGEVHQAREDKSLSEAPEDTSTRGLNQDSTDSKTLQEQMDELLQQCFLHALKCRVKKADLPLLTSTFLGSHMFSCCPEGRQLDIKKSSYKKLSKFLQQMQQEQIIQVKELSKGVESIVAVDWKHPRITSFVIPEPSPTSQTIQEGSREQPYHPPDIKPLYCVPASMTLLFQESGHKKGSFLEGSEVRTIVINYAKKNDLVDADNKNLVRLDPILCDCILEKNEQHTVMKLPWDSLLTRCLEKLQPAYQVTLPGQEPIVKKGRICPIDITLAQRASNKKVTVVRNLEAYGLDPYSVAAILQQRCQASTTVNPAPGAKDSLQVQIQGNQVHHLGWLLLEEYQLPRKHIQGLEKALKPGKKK
inactive: [1] -0.007 | [2] -0.012 | [3] 0.044 | [4] 0.003 | [5] 0.049

FBRSL1, A0A3B3IRR3
inactive: [1] 0.002 | [2] 0.005 | [3] -0.021 | [4] 0.02 | [5] -0.028

ENSA isoform 3 (UniProt O43768)
Chain of UniProt O43768 (O43768 whole entry, looked up): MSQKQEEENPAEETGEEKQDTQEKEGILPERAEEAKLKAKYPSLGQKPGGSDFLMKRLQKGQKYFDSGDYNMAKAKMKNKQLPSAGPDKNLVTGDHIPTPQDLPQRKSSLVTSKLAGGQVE
inactive: [1] 0.037 | [2] -0.027 | [3] -0.024 | [4] -0.008 | [5] 0.02

EXTL2 (UniProt Q9UBQ6)
Chain of UniProt Q9UBQ6 (Q9UBQ6 whole entry, looked up): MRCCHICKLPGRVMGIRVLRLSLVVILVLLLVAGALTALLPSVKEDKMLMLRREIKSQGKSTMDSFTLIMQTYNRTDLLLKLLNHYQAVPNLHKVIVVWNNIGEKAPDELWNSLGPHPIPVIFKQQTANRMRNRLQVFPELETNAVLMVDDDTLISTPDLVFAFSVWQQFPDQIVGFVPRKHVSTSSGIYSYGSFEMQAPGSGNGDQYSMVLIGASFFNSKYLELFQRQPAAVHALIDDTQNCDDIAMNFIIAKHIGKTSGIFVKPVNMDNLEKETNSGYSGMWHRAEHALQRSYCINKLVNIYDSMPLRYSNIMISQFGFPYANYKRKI
inactive: [1] 0.208 | [2] 0.235 | [3] -0.059 | [4] -0.185 | [5] 0.028

GAPDH (UniProt P04406)
Chain of UniProt P04406 (P04406 whole entry, looked up): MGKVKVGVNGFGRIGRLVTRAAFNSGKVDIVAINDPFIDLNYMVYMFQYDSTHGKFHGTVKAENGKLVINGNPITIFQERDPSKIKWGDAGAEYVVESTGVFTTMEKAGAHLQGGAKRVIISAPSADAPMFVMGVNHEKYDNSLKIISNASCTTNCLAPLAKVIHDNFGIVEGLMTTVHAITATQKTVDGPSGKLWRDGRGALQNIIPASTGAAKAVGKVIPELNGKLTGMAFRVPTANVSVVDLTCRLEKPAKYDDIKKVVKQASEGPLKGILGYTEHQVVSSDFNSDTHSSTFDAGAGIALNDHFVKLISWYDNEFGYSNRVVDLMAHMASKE
inactive: [1] 0.004 | [2] 0.008 | [3] -0.018 | [4] 0.008 | [5] 0.052

EPRS (UniProt P07814)
inactive: [1] -0.005 | [2] 0.002 | [3] 0.003 | [4] 0.043 | [5] 0.016

FREM2 (UniProt Q5SZK8)
inactive: [1] 0 | [2] 0.074 | [3] 0.003 | [4] -0.133 | [5] -0.212

GCLM (UniProt P48507)
inactive: [1] 0.01 | [2] -0.041 | [3] 0.02 | [4] 0.008 | [5] 0.006

ETFRF1 (UniProt Q6IPR1)
Chain of UniProt Q6IPR1 (Q6IPR1 whole entry, looked up): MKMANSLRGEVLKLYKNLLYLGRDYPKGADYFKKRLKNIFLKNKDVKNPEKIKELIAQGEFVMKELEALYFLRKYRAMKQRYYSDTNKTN
inactive: [1] 0.021 | [2] 0.058 | [3] -0.031 | [4] -0.02 | [5] 0.066

EIF2AK1 (UniProt Q9BQI3)
inactive: [1] 0.006 | [2] -0.035 | [3] -0.007 | [4] -0.022 | [5] -0.041

ESYT2 (UniProt H7BXI1)
inactive: [1] 0.004 | [2] 0.018 | [3] -0.001 | [4] 0.048 | [5] 0.036

ESPL1 (UniProt Q14674)
inactive: [1] 0.016 | [2] 0.129 | [3] 0.251 | [4] 0.136 | [5] 0.077

EHD2 (UniProt Q9NZN4)
inactive: [1] -0.074 | [2] -0.065 | [3] 0.003 | [4] -0.069 | [5] 0.087

EEF1A1P5 (UniProt Q5VTE0)
inactive: [1] 0.006 | [2] 0.011 | [3] 0.004 | [4] -0.067 | [5] -0.036

FMNL1 isoform 3 (UniProt O95466)
inactive: [1] 0.104 | [2] -0.01 | [3] 0.057 | [4] 0.027 | [5] 0.082

FCHO1 (UniProt O14526)
Chain of UniProt O14526 (O14526 whole entry, looked up): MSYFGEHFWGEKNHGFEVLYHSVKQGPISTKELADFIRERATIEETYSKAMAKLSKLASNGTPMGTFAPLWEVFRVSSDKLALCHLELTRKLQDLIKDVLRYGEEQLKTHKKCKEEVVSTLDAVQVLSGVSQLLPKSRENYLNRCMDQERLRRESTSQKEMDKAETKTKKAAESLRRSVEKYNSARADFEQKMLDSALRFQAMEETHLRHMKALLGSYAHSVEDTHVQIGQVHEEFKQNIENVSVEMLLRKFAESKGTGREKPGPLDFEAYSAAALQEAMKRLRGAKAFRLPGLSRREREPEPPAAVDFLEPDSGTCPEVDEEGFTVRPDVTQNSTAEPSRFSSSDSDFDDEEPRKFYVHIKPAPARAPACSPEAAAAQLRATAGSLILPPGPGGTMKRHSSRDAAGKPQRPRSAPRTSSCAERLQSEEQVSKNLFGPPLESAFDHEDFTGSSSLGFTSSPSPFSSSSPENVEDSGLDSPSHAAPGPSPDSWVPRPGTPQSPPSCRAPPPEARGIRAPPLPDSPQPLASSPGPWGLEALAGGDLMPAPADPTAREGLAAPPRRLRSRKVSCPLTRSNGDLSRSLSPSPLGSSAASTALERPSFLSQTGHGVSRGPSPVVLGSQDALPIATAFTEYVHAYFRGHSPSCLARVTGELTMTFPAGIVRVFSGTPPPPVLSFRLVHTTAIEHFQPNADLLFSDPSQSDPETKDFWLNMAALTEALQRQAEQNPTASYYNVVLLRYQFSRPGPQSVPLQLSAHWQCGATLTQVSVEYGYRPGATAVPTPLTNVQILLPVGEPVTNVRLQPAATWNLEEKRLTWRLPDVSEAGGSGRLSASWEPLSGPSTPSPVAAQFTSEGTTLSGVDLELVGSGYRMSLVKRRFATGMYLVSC
inactive: [1] -0.026 | [2] 0.066 | [3] -0.025 | [4] 0.009 | [5] 0.027

EEF1AKMT4 (UniProt P0DPD7)
Chain of UniProt P0DPD7 (P0DPD7 whole entry, looked up): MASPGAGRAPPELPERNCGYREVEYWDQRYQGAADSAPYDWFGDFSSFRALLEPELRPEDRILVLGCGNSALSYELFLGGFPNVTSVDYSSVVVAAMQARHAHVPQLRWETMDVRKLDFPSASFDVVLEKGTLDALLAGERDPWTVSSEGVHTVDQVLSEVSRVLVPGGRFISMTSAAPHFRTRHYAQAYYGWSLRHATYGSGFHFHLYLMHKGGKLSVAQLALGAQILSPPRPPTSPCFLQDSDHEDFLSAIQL
inactive: [1] -0.061 | [2] 0.027 | [3] -0.036 | [4] 0.017 | [5] -0.063

FADS1, A0A0A0MR51
inactive: [1] 0.071 | [2] -0.019 | [3] -0.027 | [4] -0.035 | [5] 0.013

ERLIN2 (UniProt O94905)
Chain of UniProt O94905 (O94905 whole entry, looked up): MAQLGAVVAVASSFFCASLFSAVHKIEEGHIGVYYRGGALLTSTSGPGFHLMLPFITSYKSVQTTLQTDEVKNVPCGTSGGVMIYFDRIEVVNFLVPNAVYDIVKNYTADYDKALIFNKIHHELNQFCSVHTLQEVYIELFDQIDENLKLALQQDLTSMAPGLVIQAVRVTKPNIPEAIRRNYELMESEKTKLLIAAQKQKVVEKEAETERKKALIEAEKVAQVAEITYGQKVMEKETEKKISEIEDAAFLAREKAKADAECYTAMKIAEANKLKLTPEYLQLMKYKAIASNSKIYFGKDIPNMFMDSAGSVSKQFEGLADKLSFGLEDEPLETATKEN
inactive: [1] 0.009 | [2] -0.007 | [3] 0.016 | [4] -0.126 | [5] 0.143

DST (UniProt Q03001)
inactive: [1] -0.002 | [2] 0.042 | [3] 0.111 | [4] -0.061 | [5] -0.077

FAM114A2 (UniProt Q9NRY5)
inactive: [1] 0.073 | [2] -0.002 | [3] -0.027 | [4] 0.019 | [5] 0.035

FTSJ3 (UniProt Q8IY81)
Chain of UniProt Q8IY81 (Q8IY81 whole entry, looked up): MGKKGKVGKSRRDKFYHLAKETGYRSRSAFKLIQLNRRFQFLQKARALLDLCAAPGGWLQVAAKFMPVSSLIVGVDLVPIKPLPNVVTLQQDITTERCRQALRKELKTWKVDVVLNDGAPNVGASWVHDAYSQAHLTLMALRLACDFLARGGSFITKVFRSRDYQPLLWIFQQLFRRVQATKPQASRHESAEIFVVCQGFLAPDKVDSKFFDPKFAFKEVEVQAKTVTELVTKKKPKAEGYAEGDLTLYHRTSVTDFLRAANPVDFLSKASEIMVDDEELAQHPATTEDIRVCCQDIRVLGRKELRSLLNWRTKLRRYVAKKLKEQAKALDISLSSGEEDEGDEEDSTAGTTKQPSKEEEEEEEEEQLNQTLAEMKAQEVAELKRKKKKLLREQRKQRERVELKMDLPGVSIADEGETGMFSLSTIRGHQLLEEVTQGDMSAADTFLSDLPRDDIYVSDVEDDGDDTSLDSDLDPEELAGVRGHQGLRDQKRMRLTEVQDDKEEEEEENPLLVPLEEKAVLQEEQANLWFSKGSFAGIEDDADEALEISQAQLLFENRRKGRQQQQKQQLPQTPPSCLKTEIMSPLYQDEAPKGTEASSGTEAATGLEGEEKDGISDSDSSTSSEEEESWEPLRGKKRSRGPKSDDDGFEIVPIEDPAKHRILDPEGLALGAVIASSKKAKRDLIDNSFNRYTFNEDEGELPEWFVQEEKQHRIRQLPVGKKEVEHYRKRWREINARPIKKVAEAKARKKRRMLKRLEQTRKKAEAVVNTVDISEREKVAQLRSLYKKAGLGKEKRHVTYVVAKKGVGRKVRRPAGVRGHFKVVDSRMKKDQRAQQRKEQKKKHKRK
inactive: [1] 0.022 | [2] -0.051 | [3] -0.007 | [4] -0.003 | [5] 0.083

FBXO30 (UniProt Q8TB52)
inactive: [1] -0.034 | [2] 0.011 | [3] -0.041 | [4] 0.036 | [5] 0.12

DYNC1I2 isoform 5 (UniProt Q13409)
Chain of UniProt Q13409 (Q13409 whole entry, looked up): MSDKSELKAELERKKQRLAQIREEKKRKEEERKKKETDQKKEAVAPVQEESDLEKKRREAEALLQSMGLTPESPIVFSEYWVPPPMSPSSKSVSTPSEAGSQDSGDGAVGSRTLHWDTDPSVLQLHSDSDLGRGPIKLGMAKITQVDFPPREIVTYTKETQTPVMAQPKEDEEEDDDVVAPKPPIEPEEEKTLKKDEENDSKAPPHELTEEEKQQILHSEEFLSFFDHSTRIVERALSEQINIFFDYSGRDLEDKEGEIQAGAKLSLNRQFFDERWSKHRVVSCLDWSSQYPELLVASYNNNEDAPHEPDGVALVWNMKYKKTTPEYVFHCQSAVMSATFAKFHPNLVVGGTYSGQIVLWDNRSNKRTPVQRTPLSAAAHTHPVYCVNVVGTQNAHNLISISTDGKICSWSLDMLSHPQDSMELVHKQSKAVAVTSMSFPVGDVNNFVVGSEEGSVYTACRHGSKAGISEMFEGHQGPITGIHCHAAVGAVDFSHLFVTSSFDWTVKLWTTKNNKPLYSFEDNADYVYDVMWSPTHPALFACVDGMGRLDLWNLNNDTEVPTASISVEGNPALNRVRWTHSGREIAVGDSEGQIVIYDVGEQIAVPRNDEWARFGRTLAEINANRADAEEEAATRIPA
inactive: [1] 0.049 | [2] -0.03 | [3] -0.012 | [4] -0.018 | [5] 0.021

GCDH (UniProt Q92947)
Chain of UniProt Q92947 (Q92947 whole entry, looked up): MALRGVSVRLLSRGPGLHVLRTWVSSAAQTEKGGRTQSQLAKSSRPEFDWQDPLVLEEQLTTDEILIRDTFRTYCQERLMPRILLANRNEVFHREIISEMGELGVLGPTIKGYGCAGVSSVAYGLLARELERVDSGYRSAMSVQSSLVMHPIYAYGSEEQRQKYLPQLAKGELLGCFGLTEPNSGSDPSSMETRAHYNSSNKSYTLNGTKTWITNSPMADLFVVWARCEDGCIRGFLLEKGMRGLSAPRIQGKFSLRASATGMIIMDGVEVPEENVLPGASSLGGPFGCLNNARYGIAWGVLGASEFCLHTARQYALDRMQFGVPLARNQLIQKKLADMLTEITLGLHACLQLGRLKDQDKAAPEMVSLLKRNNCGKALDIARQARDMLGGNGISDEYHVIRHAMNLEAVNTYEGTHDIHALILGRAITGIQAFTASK
inactive: [1] 0.034 | [2] -0.032 | [3] -0.022 | [4] -0.008 | [5] -0.004

DYNC1I2 isoform 2 (UniProt Q13409)
inactive: [1] -0.011 | [2] 0.253 | [3] -0.005 | [4] 0.082 | [5] 0.155
